63 compounds from paper PMC4552634, “A New Set of Chemical Starting Points with Plasmodium falciparum Transmission-Blocking Potential for Antimalarial Drug Discovery” (PLoS ONE, 2015) can be followed below.

Out of some 13,000 compounds screened, about 3,200 (25%) showed an effect of 50% or more. The list shows a part of the results.

The assay deals with P. falciparum stage V gametocytes. Details: BacTiter-Glo ATP luminescence viability of purified stage V gametocytes in 384-well plates, per cent inhibition versus DMSO. The note with it: 48 h, 5 µM; inhibitor.
One may read the % Inhibition as the relative decrease from the control value, in per cent. As for `CCN(C(=O)NC)C1c2cc(C#N)ccc2OC(C)(C)C1O` (stereo not drawn) [TCMDC-131556], the “% Inhibition” value is 13.93%. Consider `COc1ccc(-c2cccc(NC(=O)c3ccc(F)cc3)c2)cc1CNC(C)C` [TCMDC-132608], for which the “% Inhibition” value is on record as 77.83%. Take `Cc1cc(N[C@@H](Cc2ccccc2)C(=O)Nc2ccccc2)nc(NCCc2ccccc2)n1` [TCMDC-134777]: the “% Inhibition” value came out at 63.66%. Regarding `CN1CCCN(Cc2ccc(-c3cccc(NC(=O)c4ccc(F)cc4)c3)cc2)CC1` [TCMDC-132634], the “% Inhibition” value is listed as 12.81%.

In the case of `COc1ccc(CNC2CCN(C)CC2)cc1-c1ccc(S(=O)(=O)NCc2ccccc2)s1` [TCMDC-132253], the “% Inhibition” value is 85.45%. To `CN(C)c1ccc(/C=C2\S/C(=N\c3ccccc3)N(c3ccccc3)C2=O)cc1[N+](=O)[O-]` [TCMDC-124086] belongs -8.825%; to `COc1cc(C(=O)N2CCOC(CCN3CCC4c5ccccc5CC43)(c3ccc(Cl)c(Cl)c3)C2)cc(OC)c1OC` (stereo not drawn) [TCMDC-135567], -73.24%. Consider `NCC(=O)Nc1cccc(Nc2nccc(-c3c(-c4cccc(NC(=O)c5ccccc5)c4)nn4ccccc34)n2)c1` [TCMDC-135671], for which the “% Inhibition” value is recorded as -11.23%.

Regarding `Cc1ccc(CN2CCCCC(NC(=O)c3cc4ccccc4s3)C2)cc1` (stereo not drawn) [TCMDC-141748], the “% Inhibition” value is reported as -37.31%. To `S=C(NCCCCCN1CCC(c2c[nH]c3ccccc23)CC1)Nc1ccc(Cl)c(Cl)c1` [TCMDC-139170] belongs -11.79%; to `Cc1nc(SCC(=O)N2CCCC2=O)c2c(C)c(C)sc2n1` [TCMDC-123558], 5.306%. Consider `COc1ccc(CCNc2nc(NCCc3cnc[nH]3)nc(NCc3cccc4ccccc34)n2)cc1OC` [TCMDC-139244], for which the “% Inhibition” value is listed as 77.02%. To `COc1cc2nc(N(C)Cc3cc4c(Cl)cccc4s3)nc(N)c2cc1OC.Cl` [TCMDC-131890] belongs 62.52%.

For `COc1cccc(C2(NC[C@@H](O)[C@H](Cc3ccccc3)NC(=O)c3ccccc3)CCCCC2)c1` [TCMDC-135740], the “% Inhibition” value is 7.84%.

On to `COc1cc(Nc2nccc(Nc3ccc4c(C)[nH]nc4c3)n2)cc2ccccc12` [TCMDC-138587], for which the “% Inhibition” value is given as -18.63%. On to `CC(=O)c1ccc(N2CCN(CCC3(c4ccc(Cl)c(Cl)c4)COCN(C(=O)c4ccccc4)C3)CC2)cc1` (stereo not drawn) [TCMDC-141761], for which the “% Inhibition” value was found to be 30.09%. As to `Cc1cc(N2CCN(CC3CCCCC3)CC2)nc(Nc2ccc(Br)cc2)n1` [TCMDC-137021], the “% Inhibition” value was -43.3%. Regarding `N#Cc1ccc(C(=O)NC2CCN(CCCCCNC(=O)/C=C/c3ccc(Cl)c(Cl)c3)CC2)cc1` [TCMDC-135837], the “% Inhibition” value is listed as 78.66%. The same measure for `CC1(C)N=C(N)N=C(N)N1OCCCOc1c(Cl)cc(Cl)cc1Cl` [TCMDC-131623]: -2.968%; for `CCN1CCC(N(Cc2ccc(-c3ccc(C(F)(F)F)cc3)cc2)C(=O)Cn2c(SCc3ccc(F)cc3)nc(=O)c3c2CCC3)CC1` [TCMDC-140976]: 69.1%. As to `CC(=O)Nc1ccc(OCCN(CC(C)C)c2ccc(C#N)c(C(F)(F)F)c2)c(Cl)c1` [TCMDC-137002], the “% Inhibition” value is given as 29.5%.

As for `Cc1cc(OCCCN2CCCCC2C)ccc1NC(=O)COc1ccc(Cl)cc1C(=O)c1cc(Cl)cc(C#N)c1` (stereo not drawn) [TCMDC-134727], the “% Inhibition” value was 73.35%. With `COc1ccc2nc(C)cc(NN=Cc3ccc([N+](=O)[O-])o3)c2c1` [TCMDC-142036], the “% Inhibition” value is reported as 11.78%. The same measure for `Cc1cc(NC(=O)c2cccs2)ccc1OC1CCN(Cc2ccc(C#N)cc2)CC1` [TCMDC-133954]: 61.72%; for `CCC(c1ccccc1)c1nn2c(-c3cccs3)nnc2s1` (stereo not drawn) [TCMDC-123825]: 7.835%. To `O=C(Nc1cccc(CN2CCCN(CC3CCCCC3)CC2)c1)c1ccc(Cl)c(Cl)c1` [TCMDC-141818] belongs -34.63%. Consider `O=[N+]([O-])c1cccc(CNCC2CCN(Cc3ccc4ccccc4c3)CC2)c1` [TCMDC-141207], for which the “% Inhibition” value amounted to 30.18%. With `CCOC(=O)CN1Cc2cc(NCc3ccc4ccc5nc(C)[nH]c(=O)c5c4c3)ccc2C1=O` [TCMDC-137815], the “% Inhibition” value amounted to 10.92%.

Turning to `O=C(NCCNc1nc(NCCNC(=O)Nc2ccccc2)c2ccc(=O)n(-c3c(F)cccc3F)c2n1)Nc1ccccc1` [TCMDC-136645], the “% Inhibition” value came out at 74.46%.

With `COc1ccccc1NC(=O)Nc1ccc(-c2cccc(-c3nc4ccccc4[nH]3)c2)cc1` [TCMDC-133206], the “% Inhibition” value is listed as 15.44%. In the case of `NC(=O)c1ccsc1NC(=O)CNC(c1ccccc1)c1ccccc1` [TCMDC-125458], the “% Inhibition” value is recorded as 2.042%. With `COCCOc1nc(N)nc2ncc(Cc3cc(OC)ccc3OC)c(C)c12` [TCMDC-137754], the “% Inhibition” value is 36.3%. On to `Cc1cccc2[nH]c(-c3cccc(-c4cccc(NC(=O)c5cnn6cccnc56)c4)c3)nc12` [TCMDC-136867], for which the “% Inhibition” value was determined as -0.6551%.

In the case of `Cc1ccc(-c2cnc3[nH]cc(-c4ccc(C(=O)O)c(C)c4)c3c2)cc1C.O=C(O)C(F)(F)F` [TCMDC-136381], the “% Inhibition” value was 18.23%. The same measure for `CCC(C)CN1CCN(c2ccc(NC(=O)c3cccs3)cc2)C(C)C1` (stereo not drawn) [TCMDC-134996]: 6.92%. To `Cc1[nH]c(C)c(-c2ccc(-c3ccc(F)cc3)cc2)c(=O)c1Br` [TCMDC-137421] belongs 28.52%; to `COc1cc2ccccc2c(OC)c1CNCCCCCCNCc1c(OC)cc2ccccc2c1OC` [TCMDC-137843], 116.8%. For `NC[C@H](CC1CCCCC1)NC(=O)c1ccc(-c2ccnc3[nH]ccc23)s1` [TCMDC-134150], the “% Inhibition” value is on record as 38.45%. To `COCCNC(=O)c1ccc(OC2CCN(Cc3ccc(F)c(F)c3)CC2)c(Cl)c1` [TCMDC-124653] belongs 4.866%; to `CCC[C@@H](C(=O)NCCc1cccc(OC)c1)N1C(=O)c2c(ccc(OC)c2OC)C1C(=O)Nc1c(C)cccc1C` (stereo partly drawn) [TCMDC-141135], 18.96%; to `CCN(CC)CCCC(C)Nc1ccnc2cc(C#N)ccc12` (stereo not drawn) [TCMDC-138027], -9.256%. As for `CNC(=O)Cc1ccc(C(=O)Nc2cccc(-c3csc(-c4nc5ccccc5[nH]4)c3)c2)cc1` [TCMDC-132395], the “% Inhibition” value was -10.74%. Take `CO/C(=C\C=C\c1cc2cc(Cl)c(Cl)cc2[nH]1)C(=O)NCCCN1CCN(c2cccc(CCO)c2)CC1` [TCMDC-139549]: the “% Inhibition” value is -37.75%. On to `Cc1nc2ccc3ccc(CN(C)c4ccc(C(=O)N[C@@H](CCC(=O)O)C(=O)O)cc4)cc3c2c(=O)[nH]1` [TCMDC-138089], for which the “% Inhibition” value is 24.11%. Turning to `Cc1cc(N2CCCC2)nc(Nc2ccc(NC(=O)C(C)C)cc2)n1` [TCMDC-124970], the “% Inhibition” value is recorded as -2.67%. To `Nc1nc(N)c2c(n1)CCc1cc(Br)ccc1-2` [TCMDC-125525] belongs 4.608%; to `COc1ccc(CCN(C)CCc2ccc(NC(=O)c3cccc4c(=O)c5ccccc5sc34)cc2)cc1` [TCMDC-131965], 45.76%. As for `O=C(CCCCCNC(=O)c1ccc(O)c(-c2ccc(Cl)c(Cl)c2)c1)NC1CCCCCC1` [TCMDC-140842], the “% Inhibition” value is -20.8%. The same measure for `COc1ccc2nccc([C@@H](O)CN3CCC(NCc4nc5cc(F)ccc5o4)CC3)c2c1` [TCMDC-140783]: -5.365%; for `COc1cc(C2Nc3ccc4ccccc4c3C3=C2C(=O)CC(C)(C)C3)ccc1Oc1ccc([N+](=O)[O-])cc1C#N` (stereo not drawn) [TCMDC-125717]: 30.01%; for `CCCN(CC1CC1)c1ncc(-c2cccc(CNCCC3CCCN3C)c2)cn1` (stereo not drawn) [TCMDC-133142]: 40.53%. Consider `Cc1cccc2[nH]c(-c3ccc(-c4ccc(CNCC(C)C)cc4)cc3)nc12` [TCMDC-132803], for which the “% Inhibition” value is recorded as 16.22%. For the compound `Cc1ccn2cc(-c3ccc(NC(=O)c4ccc(Br)o4)cc3)nc2c1` [TCMDC-124517], the “% Inhibition” value was found to be 106.8%. Regarding `CCCCCCCCc1[nH]c(C)c(Br)c(=O)c1Br` [TCMDC-137433], the “% Inhibition” value is 43.41%. To `CCCCCCCN1CC[C@@H](CCCc2ccnc3ccc(OCCC4CCNCC4)cc23)[C@@H](CC)C1` [TCMDC-139819] belongs 116.4%; to `COc1ccc2nccc([C@@H](O)CN3CCC(NC(=O)Cn4nc(-c5ccc(C(F)(F)F)cc5)ccc4=O)CC3)c2c1` [TCMDC-141042], -2.454%; to `CCCN1CCCN(Cc2cccc(NC(=O)c3ccc(-c4ccccc4)cc3)c2)CC1` [TCMDC-141843], -30.15%. The same measure for `CCOc1ccc(CCC(=O)O)cc1OCC` [TCMDC-124302]: 4.043%; for `CC1(C)N=C(N)NC(Nc2ccc(Cl)cc2)=N1` [TCMDC-124268]: 26.51%; for `CCOc1cc(C2C(C(=O)OC(C)C)=C(C)NC3=C2C(=O)CC(c2ccc(Cl)cc2)C3)ccc1OC(C)=O` (stereo not drawn) [TCMDC-125628]: -56.66%. Consider `O=C(Nc1cccc(F)c1)N1CCC(NS(=O)(=O)c2ccc(Br)cc2)CC1` [TCMDC-139438], for which the “% Inhibition” value is given as 2.418%. The same measure for `COc1ccccc1CNc1ccnc(NCCc2cccc(C(F)(F)F)c2)n1` [TCMDC-135117]: 62.08%; for `Cc1ccc(Cl)cc1NC(=O)c1c(-c2ccccc2Cl)noc1C` [TCMDC-124175]: -15.67%.
